Results as given in ChEMBL document CHEMBL2218924, “A broad activity screen in support of a chemogenomic map for kinase signalling research and drug discovery” (Biochem J, 2013).

Molecular target: T1, Interleukin-1 receptor-associated kinase 4 (Homo sapiens) (UniProt Q9NWZ3)
T1 sequence (whole entry): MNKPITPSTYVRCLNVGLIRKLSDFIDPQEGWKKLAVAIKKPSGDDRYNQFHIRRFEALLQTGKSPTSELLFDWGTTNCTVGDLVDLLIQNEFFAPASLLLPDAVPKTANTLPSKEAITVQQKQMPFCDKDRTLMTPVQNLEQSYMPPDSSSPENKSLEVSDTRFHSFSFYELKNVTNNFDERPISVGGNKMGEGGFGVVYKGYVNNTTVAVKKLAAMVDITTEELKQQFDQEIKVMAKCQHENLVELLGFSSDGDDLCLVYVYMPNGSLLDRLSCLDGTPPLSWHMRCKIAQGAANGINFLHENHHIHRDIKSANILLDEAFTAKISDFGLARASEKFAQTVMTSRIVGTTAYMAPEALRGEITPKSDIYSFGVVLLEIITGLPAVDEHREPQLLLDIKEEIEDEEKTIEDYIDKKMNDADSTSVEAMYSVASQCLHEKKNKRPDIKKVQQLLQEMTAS
Settings: at 10 µM

Q: Which residual activity does the source give for `Cn1cc(/C=C2\C(=O)Nc3ccc(S(N)(=O)=O)cc32)c2ccccc21` here?
A: -1%

Q: For `COc1cc2ncnc(Nc3ccc(Oc4ccccc4)cc3)c2cc1OC`, which residual activity is on record?
A: 79%

Q: Which residual activity does the source give for `O=c1cc(-c2cccc3c2Sc2ccccc2S3)oc(N2CCOCC2)c1` here?
A: 98%

Q: `Oc1ccc(-c2nc(-c3ccc(F)cc3)c(-c3ccncc3)[nH]2)cc1` was tested. Which residual activity did it give?
A: 88%

Q: How did the residual activity turn out when `O=C1c2ccccc2-[n+]2ccc3c([nH]c4ccccc43)c21` was run?
A: 78%

Q: For `Nc1nc(Nc2ccc(S(N)(=O)=O)cc2)nn1C(=S)Nc1c(F)cccc1F`, which residual activity is on record?
A: 0%

Q: Which residual activity does the source give for `N#C/C(=C(\N)Sc1ccc(N)cc1)c1ccccc1C(F)(F)F` here?
A: 81%

Q: How did the residual activity turn out when `CN(C)CCCn1cc(C2=C(c3c[nH]c4ccccc34)C(=O)NC2=O)c2ccccc21` was run?
A: 53%

Q: How did the residual activity turn out when `c1ccc(-c2n[nH]cc2-c2ccnc3ccccc23)nc1` was run?
A: 101%

Q: Which residual activity does the source give for `CC(=O)c1ccc(N2CCOCC2)cc1O` here?
A: 98%

Q: How did the residual activity turn out when `CO[C@@H]1[C@H](N(C)C(=O)c2ccccc2)C[C@H]2O[C@]1(C)n1c3ccccc3c3c4c(c5c6ccccc6n2c5c31)C(=O)NC4` was run?
A: 47%

Q: Which residual activity does the source give for `O=C(Nc1cccc(Nc2nccc(Nc3cccc(C(F)(F)F)c3)n2)c1)C1CC1` here?
A: 44%

Q: How did the residual activity turn out when `N#Cc1cnc2cnc(NCc3cccnc3)cc2c1Nc1ccc(F)c(Cl)c1` was run?
A: 43%

Q: With `CC(=O)O/N=C1\C(=C2\C(=O)Nc3cc(Br)ccc32)Nc2ccccc21` as the molecule, how does the residual activity read?
A: 48%

Q: `Cn1cnc2cc3c(Nc4cccc(Br)c4)ncnc3cc21` was tested. Which residual activity did it give?
A: 46%

Q: Which residual activity does the source give for `CCC(=O)Nc1ccc2ncnc(Nc3cccc(Br)c3)c2c1` here?
A: 91%

Q: For `O=c1c2ccccc2[nH]c(=S)n1CCN1CCC(=C(c2ccc(F)cc2)c2ccc(F)cc2)CC1`, which residual activity is on record?
A: 103%

Q: With `CC[n+]1c(/C=C/N(C)c2ccccc2)n(-c2ccccc2)c2ccc(-c3nc4ccccc4s3)cc21` as the molecule, how does the residual activity read?
A: 78%

Q: Which residual activity does the source give for `O=Nc1c(-c2c(O)[nH]c3ccccc23)[nH]c2ccccc12` here?
A: 6%

Q: With `CC#CC(=O)Nc1cc2c(Nc3ccc(F)c(Cl)c3)ncnc2cn1` as the molecule, how does the residual activity read?
A: 98%

Q: `O=[N+]([O-])c1ccc(-c2nc(-c3ccc(F)cc3)c(-c3ccncc3)[nH]2)cc1` was tested. Which residual activity did it give?
A: 97%

Q: For `COc1cc2ncnc(Nc3ccc(NC(=O)c4ccccc4)cc3)c2cc1OC`, which residual activity is on record?
A: 97%

Q: `O=C(O)c1ccc2c3c1cccc3c(=O)n1c3ccccc3nc21` was tested. Which residual activity did it give?
A: 89%

Q: With `CCN(CC)C(=O)c1ccc(Nc2nc(OCC3CCCCC3)c3nc[nH]c3n2)cc1` as the molecule, how does the residual activity read?
A: 15%

Q: Which residual activity does the source give for `O=C1Nc2ccc(Br)cc2/C1=C\c1cc2c([nH]1)CCCC2` here?
A: 77%

Q: Which residual activity does the source give for `N#CCCc1ccc2c(c1)-c1[nH]c3ccc([N+](=O)[O-])cc3c1CC(=O)N2` here?
A: 28%

Q: How did the residual activity turn out when `Cc1cc(Nc2nc(-c3ccccc3)nc3ccccc23)n[nH]1` was run?
A: 12%

Q: `c1ccc(-c2n[nH]c3c2oc2ccccc23)cc1` was tested. Which residual activity did it give?
A: 68%

Q: `Oc1ccc(Nc2nc(-c3ccc(Cl)cc3)cs2)cc1` was tested. Which residual activity did it give?
A: 97%

Q: For `c1ccc2c(-c3ccncc3)c[nH]c2c1`, which residual activity is on record?
A: 99%
